# Assay results from the supplement of paper PMC8728848.
# The sample as a whole holds a higher share of the strongest signals than the screen did.
# B1: Surfactant Protein D (Human); Neck + Carbohydrate Recognition Domain (NCRD) (Homo sapiens) (protein)
# chain: MLLFLLSALVLLTQPLGYLEAEMKTYSHRTMPSACTLVMCSSVESGLPGRDRDGREGPRGEKGDPGLPGAAGQAGMPGQAGPVGPKGDNGSVGEPGPKGDTGPSGPPGPPGVPGPAGREGALGKQGNIGPQGKPGPKGEAGPKGEVGAPGMQGSAGARGLAGPKGERGVPGERGVPGNTGAAGSAGAMGPQGSPGARGPPGLKGDKGIPGDKGAKGESGLPDVASLRQQVEALQGQVQHLQAAFSQYKKVELFPNGQSVGEKIFKTAQFVKPFTEAQLLCTQAGGQLASPRSAAENAALQQLVVAKNEAAFLSMTDSKTEGKFTYPTGESLVYSNWAPGEPNDAGGSEDCVEIFTNGKWNDRACGEKRLVVCEF
# Assays:
# Assay in all cases: glycan array binding signal (z-score within array); higher = stronger binding
# Settings in all cases: glycan notation: IUPAC condensed, linker removed; mutation: D325A
# [1] = molecular target: Fuc(a1-2)Gal(b1-3)GalNAc(b1-4)[Neu5Ac(a2-3)]Gal(b1-4)Glc
# In short: (§1)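 Glycan array data came from 3228 arrays in the Consortium for Functional Glycomics database, and only arrays with an available protein sequence were kept. Glycan names were put into IUPAC-condensed notation, and columns mapping to the same glycan were averaged. The binding signal is a within-array Z-score, averaged across arrays of one protein sequence run at different concentrations or buffers and across linkers. A negative Z-score can be read as non-binding.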
# Fuc(a1-2)Gal(b1-3)GlcNAc = molecular target: Fuc(a1-2)Gal(b1-3)GlcNAc
# In short: as §1
# [2] = molecular target: Fuc(a1-2)Gal(b1-4)GlcNAc(b1-3)Gal(b1-4)GlcNAc
# In short: as §1
# [3] = molecular target: Fuc(a1-2)[Gal(a1-3)]Gal(b1-4)Glc
# In short: as §1
# [4] = molecular target: Fuc(a1-2)[GalNAc(b1-3)]Gal
# In short: as §1
# [5] = molecular target: Fuc(a1-3)[Gal3S(b1-4)]Glc6S
# In short: as §1
# [6] = molecular target: Fuc(a1-3)[Gal3S(b1-4)]GlcNAc
# In short: as §1
# Gal(a1-3)GalNAc = molecular target: Gal(a1-3)GalNAc
# In short: as §1
# [7] = molecular target: Gal(b1-3)GlcNAc(b1-3)Gal(b1-4)GlcNAc
# In short: as §1
# [8] = molecular target: Gal(b1-4)GlcNAc(b1-2)Man(a1-3)[Gal(b1-4)GlcNAc(b1-2)Man(a1-6)]Man(b1-4)GlcNAc(b1-4)GlcNAc
# In short: as §1
# [9] = molecular target: Gal(b1-4)GlcNAc(b1-3)Gal(b1-3)GlcNAc
# In short: as §1
# Gal3S(b1-3)GalNAc = molecular target: Gal3S(b1-3)GalNAc
# In short: as §1
# Gal4S6S(b1-4)GlcNAc = molecular target: Gal4S6S(b1-4)GlcNAc
# In short: as §1
# GlcA(b1-6)Gal = molecular target: GlcA(b1-6)Gal
# In short: as §1
# [10] = molecular target: GlcNAc(b1-4)Gal(b1-4)GlcNAc
# In short: as §1
# [11] = molecular target: Man(a1-2)Man(a1-2)Man(a1-3)Man
# In short: as §1
# [12] = molecular target: Man(a1-2)Man(a1-3)[Man(a1-2)Man(a1-6)]Man(a1-6)[Man(a1-2)Man(a1-2)Man(a1-3)]Man
# In short: as §1
# [13] = molecular target: Man(a1-2)Man(a1-6)[Man(a1-3)]Man(a1-6)[Man(a1-2)Man(a1-2)Man(a1-3)]Man
# In short: as §1
# [14] = molecular target: Man(a1-3)[Man(a1-6)]Man(a1-6)[Man(a1-2)Man(a1-3)]Man(b1-4)GlcNAc(b1-4)GlcNAc
# In short: as §1
# [15] = molecular target: Man(a1-3)[Man(a1-6)]Man(a1-6)[Man(a1-3)]Man
# In short: as §1
# [16] = molecular target: Neu5Gc(a2-3)Gal(b1-4)[Fuc(a1-3)]GlcNAc
# In short: as §1
binder,measurement,setting,value
B1,glycan array binding signal (z-score),[1],-0.163
same,glycan array binding signal (z-score),Fuc(a1-2)Gal(b1-3)GlcNAc,-0.276
same,glycan array binding signal (z-score),[2],-0.226
same,glycan array binding signal (z-score),[3],-0.272
same,glycan array binding signal (z-score),[4],-0.268
same,glycan array binding signal (z-score),[5],-0.246
same,glycan array binding signal (z-score),[6],-0.269
same,glycan array binding signal (z-score),Gal(a1-3)GalNAc,-0.164
same,glycan array binding signal (z-score),[7],-0.267
same,glycan array binding signal (z-score),[8],-0.273
same,glycan array binding signal (z-score),[9],-0.269
same,glycan array binding signal (z-score),Gal3S(b1-3)GalNAc,-0.274
same,glycan array binding signal (z-score),Gal4S6S(b1-4)GlcNAc,-0.275
same,glycan array binding signal (z-score),GlcA(b1-6)Gal,-0.26
same,glycan array binding signal (z-score),[10],-0.128
same,glycan array binding signal (z-score),[11],5.67
same,glycan array binding signal (z-score),[12],5.16
same,glycan array binding signal (z-score),[13],4.8
same,glycan array binding signal (z-score),[14],4.71
same,glycan array binding signal (z-score),[15],4.73
same,glycan array binding signal (z-score),[16],-0.27
